# Source: PubChem
# An excerpt weighted towards active compounds, which were near 1.2% of everything screened.
# GC-A act: GC-A (human) enzyme activation. P16066. HEK293 GC-A cells, cGMP TR-FRET, EC30 ANP; 0% at EC30 ANP, 100% saturating ANP. activation, % at 10 µM. 0.14% of 370,000 active; in the data active means activation above about 40%
# GC-B act: GC-B (human) receptor activation. 0.11% of 370,000 active. HEK293-GC-B cells, CNP EC30, cGMP TR-FRET; 0% at EC30 CNP, 100% saturating CNP. activation, % at 10 µM. AID 1920062;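 active means activation at 10 µM reaching about 35% in either raw or pattern-adjusted values, limit read from the data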
# TLR4-MyD88 BLA: blocks binding of human TLR4 to MyD88. HeLa CL3-4 TLR4/MyD88 BLA complementation, FRET ratio. AID 861. O00206+Q99836. inhibition, % at 8.4 µM. 0.18% of 200,000 active; in the data active means inhibition above about 25%;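 further: 0% = vehicle and 100% = reference inhibitor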
# Neddyl block: inhibitors of human cullin neddylation. P61081+Q13564. TR-FRET cullin neddylation, biochemical. inhibition, % at 25 µM. 0.58% of 360,000 active. AID 651699; in the data active means inhibition above about 36%
# TLR9-MyD88 block: inhibitors of human TLR9-MyD88 binding | Q9NR96+Q99836 | CHO BLA complementation TLR9-MyD88, CCF4 FRET ratio | inhibition, % at 4.98 µM | 0.21% of 340,000 active | AID 504734;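 active means inhibition above the mean over all tested compounds plus 3 SD, cut at about 21% in these data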;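 further: 0% = DMSO only wells and 100% = clavulanate BLA inhibitor control wells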
# NOD2-RIPK2 inh: blocks binding of human NOD2 to RIPK2. 0.38% of 360,000 active. inhibition, % at 4.98 µM. CHO BLA complementation NOD2-RIPK2, CCF4 ratio. O43353. AID 624267; in the data active means inhibition above about 21%;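 further: 0% = vehicle only and 100% = reference blocker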
# Target sequence (O43353 whole entry, looked up): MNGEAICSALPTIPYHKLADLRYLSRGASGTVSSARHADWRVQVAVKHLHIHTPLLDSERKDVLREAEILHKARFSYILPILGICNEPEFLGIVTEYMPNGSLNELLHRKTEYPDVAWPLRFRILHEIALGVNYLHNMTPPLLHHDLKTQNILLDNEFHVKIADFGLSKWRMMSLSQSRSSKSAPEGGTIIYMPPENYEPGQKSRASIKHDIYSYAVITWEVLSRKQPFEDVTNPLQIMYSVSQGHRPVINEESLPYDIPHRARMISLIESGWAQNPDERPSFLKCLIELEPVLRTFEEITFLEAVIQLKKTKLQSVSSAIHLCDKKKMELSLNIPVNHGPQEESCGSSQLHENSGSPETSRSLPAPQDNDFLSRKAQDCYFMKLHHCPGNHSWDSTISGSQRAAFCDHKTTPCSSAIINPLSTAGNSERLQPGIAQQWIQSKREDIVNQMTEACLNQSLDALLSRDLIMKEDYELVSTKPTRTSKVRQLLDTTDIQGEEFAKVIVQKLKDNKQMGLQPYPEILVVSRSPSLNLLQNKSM
# TLR4 MyD88 cnf: confirmation of human TLR4-MyD88 binding inhibitors | inhibition, % at 8.4 µM | 50% of 350 active | shares compounds with TLR4-MyD88 BLA | HeLa CL3-4 BLA complementation, CCF4 FRET ratio;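 active means mean inhibition across three repeat runs above about 25% carried over from the earlier screen, limit read from the data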;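 further: plate controls were DMSO only for no effect and clavulanic acid blocking BLA at full dose for full effect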
# BLA inhibitor ct: counter-screen for TLR4-MyD88 inhibitors: beta-lactamase reporter inhibitors; shares compounds with TLR4-MyD88 BLA; HeLa BLA reporter, CCF4 FRET ratio; inhibition, % at 8.4 µM; 63% of 350 active; AID 1237;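 active means mean inhibition over three repeats above about 26% taken from the earlier screen, limit read from the data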;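 further: HeLa cells stably expressing beta-lactamase reporter as counterscreen for TLR4-MyD88 inhibitors; 0% = DMSO and 100% = clavulanic acid full inhibition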
# TLR9-MyD88 cf: confirmation of human TLR9-MyD88 binding inhibitors | shares compounds with TLR9-MyD88 block | inhibition, % at 4.98 µM | CHO TLR9/MyD88 BLA complementation, CCF4 FRET ratio | 51% of 680 active;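 active means mean inhibition across three repeats above about 21% taken from the earlier screen, limit read from the data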;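 further: blue over green emission ratio reports constitutive TLR9 MyD88 association via BLA complementation; 0% = DMSO vehicle wells and 100% = clavulanate BLA inhibitor wells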
# BLA counter: beta-lactamase reporter inhibition, counter-screen artifact | AID 540251 | 7% of 680 active | shares compounds with TLR9-MyD88 block | inhibition, % at 4.98 µM | CHO-BLA cells, CCF4 FRET ratio, BLA reporter;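 active means mean inhibition above a 50% cutoff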;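 further: counterscreen of TLR9-MyD88 hits on CMV-driven BLA in CHO-K1 cells; 0% = DMSO alone and 100% = clavulanate blocking BLA; higher means less blue over green ratio so more BLA blockade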
# TLR9 CHO cytotox: counter-screen for TLR9-MyD88 inhibitors: cytotoxicity in CHO cells; shares compounds with TLR9-MyD88 block; luminescence; inhibition, % at 4.98 µM; 39% of 680 active; AID 588336; in the data active means inhibition above about 11%
# Starred values were filed as active, the others as inactive; i = inactive; nt = no result shown.
SMILES,GC-A act,GC-B act,TLR4-MyD88 BLA,Neddyl block,TLR9-MyD88 block,NOD2-RIPK2 inh,TLR4 MyD88 cnf,BLA inhibitor ct,others
Cc1ccc(N=Cc2sc(O)c3ccccc23)c(C)c1,-10.9,-11.5,25.1*,-9.7,4.9,-4.1,18.5,37.1*,
CCN(CC)c1ccc(/C=C/c2nc3ccccc3s2)cc1,nt,nt,56.4*,nt,nt,nt,48.0*,75.7*,
O=C(NCc1ccco1)c1ccccc1F,-4.3,1.6,26.5*,11.1,-5.3,1.4,-2.6,4.1,
N#Cc1c2c(c(-n3cnc4ccccc43)n3c1nc1ccccc13)CCC2,11.8,-15.6,-1.1,-15.1,4.9,-8.4,nt,nt,
Cc1ccc(S(=O)(=O)[N-]c2nc3ccccc3nc2-n2cc[n+](Cc3ccccc3)c2)cc1,-0.2,-2.7,nt,nt,3.9,-3.8,nt,nt,
CCOC(=O)c1c(NC2=NS(=O)(=O)c3ccccc32)sc2c1CCC(C)C2 (configuration not stated),-0.3,2.5,51.9*,-290.9,2.2,4.5,-1.0,15.2,
CCNC(=O)N(C)[C@H]1C[C@H]2c3[nH]c4cccc(-c5ccc6c(c5)OCO6)c4c3CCN2C[C@H]1[C@H](C)O,6.0,0.5,nt,nt,nt,nt,nt,nt,
COc1ccccc1NC(=O)O[C@@H]1CC[C@@]23CCCN2C(=O)CCC[C@H]3C1,-0.4,-9.2,nt,nt,nt,nt,nt,nt,
Nn1c(SCC(=O)Nc2cccc3ccccc23)nnc1-c1n[nH]c2c1CCC2,0.3,-7.0,nt,nt,nt,nt,nt,nt,
COc1ccc(C2C=C(c3ccccc3)Nc3nc(CCCO)nn32)cc1 (configuration not stated),nt,nt,26.0*,nt,nt,nt,26.5*,38.0*,
C=CCOc1nc(-c2ccncc2)nc2ccccc12,-14.6,-8.8,25.5*,-18.5,0.4,-6.0,-7.9,4.2,
O=C(CCl)c1ccc2c(c1)CCN2C(=O)C1CCCCC1,26.9,-3.8,27.1*,2.9,3.7,-0.6,31.7*,-4.4,
COc1cc(-c2cc(C(=O)Nc3ccc(S(N)(=O)=O)cc3)c3ccccc3n2)cc(OC)c1OC,4.9,5.6,nt,nt,-8.8,2.2,nt,nt,
O=C(/C=C/c1c[nH]c2ccccc12)c1cccc2ccccc12,4.5,-2.6,32.9*,33.8,35.7*,19.6,21.8,46.7*,TLR9-MyD88 cf=23.3*;BLA counter=22.7;TLR9 CHO cytotox=8.1
Nc1nnc(-c2cc3c(ccc4ccccc43)oc2=O)s1,nt,nt,38.0*,nt,nt,nt,30.7*,58.0*,
COc1ccc(S(=O)(=O)N2CCOCC2)cc1NC(=O)c1cc2ccccc2o1,7.3,9.7,nt,3.5,-2.4,-0.1,nt,nt,
CCCC[C@@H]1C(=O)N2N=Cc3cscc3[C@H]2N2N=Cc3cscc3[C@@H]12,-11.1,-14.7,nt,nt,nt,nt,nt,nt,
COC(=O)c1sc(-c2ccc(Cl)cc2)cc1NC(=O)c1ccccc1C(=O)O,23.9,-11.5,nt,-10.9,3.9,-2.1,nt,nt,
COCCCN1C(=O)[C@H](CC(=O)NCC2CCCCC2)[C@]2(C(=O)OC)CCCCC=C12,3.6,7.3,nt,nt,nt,nt,nt,nt,
CCCC[C@H](CCCc1ccc(F)cc1)CCC(=O)N(c1ccccc1)c1ccccc1,1.3,4.3,nt,nt,nt,nt,nt,nt,
CC(C)(C)OC(=O)[C@H](Cc1ccccc1)NC(=O)c1nc[nH]c1C(=O)N[C@@H](Cc1ccccc1)C(=O)OC(C)(C)C,-2.6,4.7,nt,-1.4,1.6,-2.0,nt,nt,
Cc1c(OC(C)C(=O)N2C[C@H]3C[C@@H](C2)c2cccc(=O)n2C3)ccc2c3c(c(=O)oc12)CCC3 (some centres not stated),-2.2,-3.5,nt,32.0,0.1,5.9,nt,nt,
O=C(N/N=C/c1cc(Cl)ccc1O)C(=O)Nc1ccccc1OC(F)(F)C(F)F,0.8,-10.5,26.8*,-11.2,6.7,8.0,7.5,19.8,
CN1/C(=C/C(=O)c2nc(S(C)(=O)=O)ncc2Cl)C(C)(C)c2ccccc21,nt,nt,35.8*,6.1,43.6*,70.4*,29.0*,17.7,TLR9-MyD88 cf=45.6*;BLA counter=24.6;TLR9 CHO cytotox=98.8*
OCCCc1nc2n(n1)C(c1ccccc1)C=C(c1ccccc1)N2 (configuration not stated),nt,nt,35.0*,nt,40.3*,63.6*,27.9*,49.8*,TLR9-MyD88 cf=31.7*;BLA counter=32.5;TLR9 CHO cytotox=3.5
SMILES,GC-A act,GC-B act,TLR4-MyD88 BLA,Neddyl block,TLR9-MyD88 block,NOD2-RIPK2 inh,TLR4 MyD88 cnf,BLA inhibitor ct,others
CCOC(=O)CC[C@H]1CC[C@]2(CCCN(C(=O)c3cccnc3)C2)O1,0.4,7.4,nt,nt,nt,nt,nt,nt,
O=c1c(Br)c(Br)cnn1-c1ccccc1,28.9,6.0,34.7*,i,9.4,19.0,19.6,-5.7,
O=C(Nc1c2c(nn1-c1ccccc1)CS(=O)(=O)C2)C1CC1,6.6,2.8,nt,2.5,4.0,-7.4,nt,nt,
CC1C/C(=C/c2cccn2C)C(=O)/C(=C/c2cccn2C)C1 (configuration not stated),-5.7,1.8,54.5*,-104.7,37.4*,-3.5,32.0*,60.5*,TLR9-MyD88 cf=40.7*;BLA counter=40.1;TLR9 CHO cytotox=0.7
NC(=O)CSc1ncc(-c2ccccc2)[nH]1,4.0,1.6,2.9,-3.0,-9.4,-7.3,nt,nt,
Cc1nnc(NC(=O)c2nc(S(=O)(=O)Cc3ccccc3)ncc2Cl)s1,2.6,-1.3,nt,4.9,2.4,1.4,nt,nt,
Cc1ccc(S(=O)(=O)N[C@H](C(=O)Oc2ccc3c(C(F)(F)F)cc(=O)oc3c2)c2ccccc2)cc1,nt,nt,32.3*,nt,55.3*,58.3*,43.1*,55.5*,TLR9-MyD88 cf=32.8*;BLA counter=39.7;TLR9 CHO cytotox=-0.7
O=C(OCCN1C(=O)c2cccc3c(N4CCOCC4)ccc(c23)C1=O)c1ccc(Cl)cc1Cl,13.6,1.8,40.5*,i,37.6*,6.9,58.2*,85.8*,TLR9-MyD88 cf=67.7*;BLA counter=69.2*;TLR9 CHO cytotox=29.2*
CC[C@H](C)/C=C(C)/C=C/C1=CC2=CC(=O)[C@]3(C)OC(=O)[C@@H](C(C)=O)[C@@H]3C2=CO1,2.4,-4.2,33.1*,nt,32.2*,19.2,18.9,48.3*,TLR9-MyD88 cf=27.4*;BLA counter=29.5;TLR9 CHO cytotox=0.7
Nc1c(C(=O)Nc2nc3ccccc3s2)sc2nc(-c3cccs3)ccc12,nt,nt,64.8*,30.1,25.4*,-7.9,47.5*,77.1*,TLR9-MyD88 cf=48.1*;BLA counter=48.1;TLR9 CHO cytotox=41.8*
CC(C)C[C@@H]1COc2cc(Br)ccc2S(=O)(=O)N1Cc1cn(Cc2ccc(Br)cc2)nn1,-2.2,3.4,nt,nt,nt,nt,nt,nt,
